PubChem BioAssay (EPA / NIEHS)
Calls of active or inactive are those of the source. The calls were made as follows: active = hit-call score of the fitted dose curve at least 0.9, where 1 is the maximum; inactive = score below 0.9.

Tests used:
Details in all cases: mRNA level, 48 h; actives raise or lower the signal
[1] = read-out: Interleukin 6 (IL6), IL6 (gene 3569); assay: LTEA_HepaRG_IL6: Life Technologies and Expression Analysis (LTEA) Assay for Interleukin 6 (IL6) using HepaRG (AID 2283509)
How it was run: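 HepaRG, ~100,000 cells/well, 48 h pre-culture; serum-free induction medium; cmpd 8-pt half-log from 100 uM, 0.5% DMSO, duplicate, 48 h. Lysis in RLT, TaqMan qRT-PCR; gain or loss vs DMSO.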

[2] = read-out: Interleukin 6 Receptor (IL6R), IL6R (gene 3570); assay: LTEA_HepaRG_IL6R: Life Technologies and Expression Analysis (LTEA) Assay for Interleukin 6 Receptor (IL6R) using HepaRG (AID 2283510)
How it was run: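 Differentiated human HepaRG cells, plated 48 h then switched to serum-free induction medium, were dosed in duplicate for 48 h at eight half-log concentrations up to 100 uM in 0.5% DMSO. IL6R mRNA quantified by qRT-PCR, normalized to ACTB/GAPDH/POLR2A; bidirectional fit versus DMSO.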

[3] = read-out: Potassium channel subfamily K member 1 (KCNK1), KCNK1 (gene 3775); assay: LTEA_HepaRG_KCNK1: Life Technologies and Expression Analysis (LTEA) Assay for Potassium channel subfamily K member 1 (KCNK1) using HepaRG (AID 2283511)
How it was run: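 Gain or loss of KCNK1 mRNA is the read-out, quantified by qRT-PCR against three housekeeping genes after 48 h chemical treatment of human HepaRG liver cells. Concentrations ran from 100 uM downward in half-log steps, vehicle 0.5% DMSO.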

[4] = read-out: Keratin 19 (KRT19), KRT19 (gene 3880); assay: LTEA_HepaRG_KRT19: Life Technologies and Expression Analysis (LTEA) Assay for Keratin 19 (KRT19) using HepaRG (AID 2283512)
How it was run: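 KRT19 transcript measured by TaqMan qRT-PCR, referenced to three housekeeping genes, after HepaRG cells received test chemicals for 48 h. Eight half-log concentrations, top 100 uM, 0.5% DMSO vehicle; increases and decreases both fitted.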

[5] = read-out: JUN Transcription Factor, JUN (gene 3725); assay: LTEA_HepaRG_JUN: Life Technologies and Expression Analysis (LTEA) Assay for JUN Transcription Factor using HepaRG (AID 2283513)
How it was run: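 Differentiated HepaRG cells were exposed to chemicals for 48 h in serum-free induction medium, 8 concentrations from 100 uM in half-log steps, 0.5% DMSO vehicle, in duplicate. JUN mRNA was quantified by TaqMan qRT-PCR, normalized to ACTB, GAPDH, POLR2A.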

[6] = read-out: Lipase C (LIPC), LIPC (gene 3990); assay: LTEA_HepaRG_LIPC: Life Technologies and Expression Analysis (LTEA) Assay for Lipase C (LIPC) using HepaRG (AID 2283514)
How it was run: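 Read-out is LIPC transcript level by TaqMan qRT-PCR, normalized to three housekeeping genes, after 48 h chemical treatment of human HepaRG liver cells. Curves span eight concentrations topping at 100 uM; activity in either direction scored relative to 0.5% DMSO.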

[7] = read-out: Lipoprotein lipase (LPL), LPL (gene 4023); assay: LTEA_HepaRG_LPL: Life Technologies and Expression Analysis (LTEA) Assay for Lipoprotein lipase (LPL) using HepaRG (AID 2283515)
How it was run: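 Read-out is LPL transcript level by qRT-PCR, normalized to three housekeeping genes and fitted bidirectionally against the DMSO control. Human HepaRG cells received chemicals for 48 h at up to 100 uM.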

[8] = read-out: MicroRNA 122 (MIR122), gene 406906; assay: LTEA_HepaRG_MIR122: Life Technologies and Expression Analysis (LTEA) Assay for MicroRNA 122 (MIR122) using HepaRG (AID 2283516); also: the transcript read is the microRNA miR-122
How it was run: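 Differentiated human HepaRG cells were exposed 48 h in serum-free induction medium to eight half-log concentrations (top 100 uM, 0.5% DMSO). Transcript level was measured by TaqMan qRT-PCR, normalized to ACTB, GAPDH and POLR2A, and fitted bidirectionally versus DMSO.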

[9] = read-out: matrix metalloproteinase-10 (MMP10), MMP10 (gene 4319); assay: LTEA_HepaRG_MMP10: Life Technologies and Expression Analysis (LTEA) Assay for matrix metalloproteinase-10 (MMP10) using HepaRG (AID 2283517)
How it was run: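 Gain or loss of MMP10 mRNA is fitted relative to the 0.5% DMSO vehicle. The human hepatic line HepaRG receives a 48-hour serum-free exposure, in duplicate, with a maximum concentration of 100 uM.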

[10] = read-out: MYC, MYC (gene 4609); assay: LTEA_HepaRG_MYC: Life Technologies and Expression Analysis (LTEA) Assay for MYC using HepaRG (AID 2283518)
How it was run: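 MYC transcript changes, up or down relative to 0.5% DMSO, from TaqMan qRT-PCR normalized to three housekeeping genes. Human HepaRG cultures received chemicals for 48 h at eight half-log concentrations up to 100 uM, in duplicate.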

Measured: outcome

CS(=O)(=O)OCCCCOS(C)(=O)=O
inactive: [1] | [2] | [3] | [4] | [5] | [6] | [7] | [8] | [9] | [10]
